These results are taken from PubChem BioAssay (EPA / NIEHS).

The term AC50 denotes the midpoint of the concentration-response curve, whichever way the signal moves.

Test [1] is described as follows: CCTE_Shafer_MEA_dev_firing_rate_mean: CCTE's Neural Network Formation Assay for Mean Firing Rate, Shafer Lab (AID 2284031). The gist of the method:
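Primary rat cortical neurons on 48-well MEA plates, exposed from plating day 0 with dosing renewed on DIV 5 and 9. Mean well firing rate over active electrodes, recorded days 5, 7, 9, 12, summarised as trapezoidal AUC.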

The nature of test [2]: CCTE_Shafer_MEA_dev_per_burst_spike_percent: CCTE's Neural Network Formation Assay for Percent of Spikes in a Burst, Shafer Lab (AID 2284032). An outline of the steps:
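Rat primary cortical neurons on 16-electrode MEA wells, dosed from plating day 0 for 12 days with renewal on DIV 5 and 9; spikes-in-bursts percentage averaged over bursting electrodes, collapsed as AUC across days 5, 7, 9, 12; loss direction versus DMSO.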

A short description of test [3]: CCTE_Shafer_MEA_dev_per_burst_interspike_interval: CCTE's Neural Network Formation Assay for Burst Interspike Interval, Shafer Lab (AID 2284044).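 Also: mean spike spacing inside bursts as AUC over recordings on days 5 7 9 12.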 An outline of the steps:
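Spontaneous activity of maturing rat cortical networks is recorded on DIV 5, 7, 9 and 12 under chronic compound exposure beginning at plating. Endpoint: burst interspike interval well-mean, collapsed into trapezoidal AUC and fitted in the negative direction relative to DMSO.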

The nature of test [4]: CCTE_Shafer_MEA_dev_burst_duration_mean: CCTE's Neural Network Formation Assay for Mean Burst Duration, Shafer Lab (AID 2284045). The gist of the method: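 Read-out: average first-to-last-spike interval within single-electrode bursts, averaged over bursting electrodes per well, then summarised as area under the curve across days 5, 7, 9 and 12. Developing rat cortical networks were exposed from day 0.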

Test [5] is described as follows: CCTE_Shafer_MEA_dev_interburst_interval_mean: CCTE's Neural Network Formation Assay for Mean Interburst Interval, Shafer Lab (AID 2284046).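 Also: well-mean interburst interval of bursting electrodes as AUC over four recording days; curve fitted for decrease in interburst interval relative to DMSO.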 The gist of the method:
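Primary rat cortical neurons on PEI-coated 48-well MEA plates (laminin added with cells at plating) (16 electrodes/well), exposed from plating day 0 with renewal at DIV 5 and 9. Mean inter-burst interval averaged over bursting electrodes, AUC across days 5, 7, 9, 12; DMSO baseline.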

The nature of test [6]: CCTE_Shafer_MEA_dev_network_spike_number: CCTE's Neural Network Formation Assay for Number of Network Spikes, Shafer Lab (AID 2284048).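 Also: synchronized bursts across electrodes counted on days 5 7 9 12 and integrated as AUC.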 An outline of the steps: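 Developing networks of primary rat cortical neurons are treated over 12 days starting at plating, with media and compound fully replaced on DIV 5 and 9. Network spike counts from four recording days are integrated as trapezoidal AUC.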

A short description of test [7]: CCTE_Shafer_MEA_dev_network_spike_peak: CCTE's Neural Network Formation Assay for Mean Number of Electrodes in Network Spike, Shafer Lab (AID 2284049). An outline of the steps:
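Rat cortical primary culture, 1.5 x 10^5 cells/well, 48-well MEA (16 electrodes/well). Dosing day 0 through DIV 12, full media/compound exchange DIV 5, 9. AxIS adaptive spike detection; AUC over days 5/7/9/12; loss-of-signal vs DMSO.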

Test [8] is described as follows: CCTE_Shafer_MEA_dev_spike_duration_mean: CCTE's Neural Network Formation Assay for Mean Spike Duration, Shafer Lab (AID 2284051). The gist of the method: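 Spontaneous activity was recorded on days 5, 7, 9 and 12 from rat cortical cultures grown on microelectrode arrays and dosed continuously from day 0, with media and compound renewed after the DIV 5 and 9 recordings. Network-spike duration was collapsed by area under the curve.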

Test [9] can be described thus: CCTE_Shafer_MEA_dev_per_network_spike_spike_number_mean: CCTE's Neural Network Formation Assay for Mean Number of Spikes in a Network Spike, Shafer Lab (AID 2284053). An outline of the steps:
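Mean spike count within each network spike, taken in a 0.05 s window at its peak, was recorded on days 5, 7, 9 and 12 and integrated as trapezoidal area under the curve. Rat cortical cultures on MEA plates received continuous compound from day 0, refreshed at medium changes on DIV 5 and 9.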

Test [10] is described as follows: CCTE_Shafer_MEA_dev_per_network_spike_spike_percent: CCTE's Neural Network Formation Assay for Percent of Spikes in a Network Spike, Shafer Lab (AID 2284054). The gist of the method:
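Rat primary cortical cultures, 1.5 x 10^5 cells/well on MEA. Continuous compound exposure d0–12, medium/compound renewed DIV 5, 9. Network-spike spike % (0.05 s peak window), AUC over 4 recordings, DMSO baseline.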

Test [11] can be described thus: CCTE_Shafer_MEA_dev_LDH: CCTE's Lactate Dehydrogenase Assay for Cytotoxicity in the Neural Network Formation Assay, Shafer Lab (AID 2284068; active = hit-call score of the fitted dose curve at least 0.9, where 1 is the maximum;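 also: exposure for twelve days from plating with re-dosing on DIV 5 and 9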). An outline of the steps:
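Primary rat cortical neurons were cultured on PEI-coated MEA plates and exposed from plating through day 12, with compound renewed at medium changes on DIV 5 and 9. LDH activity was read spectrophotometrically; loss of signal versus DMSO indicates reduced viability.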

The nature of test [12]: CCTE_Shafer_MEA_dev_AB: CCTE's Alamar Blue Assay for Cytotoxicity in the Neural Network Formation Assay, Shafer Lab (AID 2284083; active = hit-call score of the fitted dose curve at least 0.9, where 1 is the maximum;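 also: resazurin reduction fluorescence as viability of cultured neurons; twelve days of exposure from plating with re-dosing on DIV 5 and 9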). An outline of the steps: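 Resazurin fluorescence, relative to DMSO, gauges viability after twelve days of exposure that began at plating of rat cortical neurons (1.5 x 10^5 cells/well, 48-well MEA); treatment renewed with full medium exchange on DIV 5 and 9.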
(Resazurin is reduced to fluorescent resorufin, in cell work by metabolically active cells.)

Test [13] is described as follows: CCTE_Shafer_MEA_dev_mutual_information_norm: CCTE's Neural Network Formation Assay for Mutual Information Normalization, Shafer Lab (AID 2284091). An outline of the steps: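 Developing rat cortical networks on 16-electrode MEA wells are treated throughout formation (DIV 0–12). Shared electrode information is recorded four times, converted to area-under-curve, and fitted for decreases against DMSO vehicle.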

Test [14] in a line: CCTE_Shafer_MEA_dev_correlation_coefficient_mean: CCTE's Neural Network Formation Assay for Mean Correlation Coefficient, Shafer Lab (AID 2284093). The gist of the method: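 Primary rat cortical neurons on PEI-coated 48-well MEA plates (16 electrodes/well) were exposed from plating day 0 through DIV12, with compound renewed at DIV5 and 9. Pairwise spike correlations were averaged per well; trapezoidal AUC across DIV5, 7, 9, 12.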

Test [15] is described as follows: IUF_NPC1b_proliferation_BrdU_72hr: Leibniz Research Institute for Environmental Medicine (IUF) 72-hour Neural Progenitor Cell Bromodeoxyuridine (BrdU) Proliferation Assay (NPC1b) (AID 2284207). An outline of the steps: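 Proliferation of primary human neural progenitor cells: 72 h compound treatment at 37C, 5% CO2, pH 7.2-7.6, in EGF/FGF-containing medium. Readout is BrdU uptake (last 16 h) by chemiluminescent ELISA, normalised to DMSO.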

The nature of test [16]: IUF_NPC1_viability_72hr: Viability Assessment at 72 hours in the Leibniz Research Institute for Environmental Medicine (IUF) Neural Progenitor Cell Proliferation Assay (NPC1) (AID 2284209). The gist of the method: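 Single spheres (0.25-0.35 mm) of human fetal cortex-derived neural progenitor cells were grown in proliferation medium with EGF and FGF at 37C and 5% CO2. They were exposed for 72 h without renewal, and viability was read by alamar blue resorufin fluorescence.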

Test [17] is described as follows: CCTE_Mundy_HCI_Cortical_Synap_Neur_Matur_NeuriteSpotCountPerNeuriteLength: CCTE's Synaptogenesis and Neurite Maturation Assay in rat cortical cells for Neurite Spot Count per Neurite Length, Mundy Lab (AID 2284210). An outline of the steps:
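Primary rat cortical neurons, compound exposure DIV 7–12, 288.33 h endpoint. Hoechst, anti-MAP2 and anti-synaptophysin labelling; neurite-associated puncta per neurite length scored by automated imaging relative to DMSO controls.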

The nature of test [18]: CCTE_Mundy_HCI_Cortical_Synap_Neur_Matur_BPCount: CCTE's Synaptogenesis and Neurite Maturation Assay in rat cortical cells for Branch Point Count, Mundy Lab (AID 2284211). An outline of the steps:
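Rat primary cortical cultures, AraC added DIV 5; chemicals dosed DIV 7 through DIV 12. Fixed cells stained for MAP2, synaptophysin and Hoechst; neurite branch points counted by automated high-content imaging, fitted relative to DMSO.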

The nature of test [19]: CCTE_Mundy_HCI_Cortical_NOG_NeuriteCount: CCTE's Neurite Outgrowth Assay in rat cortical cells for Neurite Count, Mundy Lab (AID 2284212).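 Also: cells fixed about two days after chemical exposure began.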 An outline of the steps: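 Neurite number per cell from high-content imaging of betaIII-tubulin immunostaining, with Hoechst nuclear counterstain.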
Test [20] is described as follows: CCTE_Mundy_HCI_Cortical_NOG_NeuriteLength: CCTE's Neurite Outgrowth Assay in rat cortical cells for Neurite Length, Mundy Lab (AID 2284213). An outline of the steps: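 Neurite length was read by high-content imaging of βIII-tubulin-labelled neurites in rat primary cortical cultures. Activity was fitted relative to DMSO.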

Records with an inconclusive call do not appear. Calls of active or inactive are those of the source. The calls were made as follows, unless noted: active = hit-call score of the fitted dose curve at least 0.9, where 1 is the maximum; inactive = score below 0.9.

`F`: the compound was called inactive in [1], in test [2], in test [3], in [4], in [5] and in test [6]. The compound was called inactive in test [7], in test [8], in [9], in test [10], in [11] and in test [12]. Moreover, the result in test [13], in test [14], in [17], in test [18], in test [19] and in [20] was inactive. For the same compound, the AC50 in [15] was 1.04 mM (active); in test [16], 2.64 mM (active).
